Laboratory results from PubChem BioAssay AID588683 (Broad Institute, 2011).
Measured potencies and affinities stand elsewhere. Active and inactive are the calls of the source. How the calls were made is not given here.

What follows are compounds tested against Kelch-like ECH-associated protein 1 (Homo sapiens) + Nuclear factor erythroid 2-related factor 2 (Homo sapiens) (UniProt Q14145+Q16236) (assay: disruptors of Keap1 binding to Nrf2 peptide – biochemical, fluorescence polarization, cherry-picked samples, dose response (AID 588683;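 further: Kelch domain of Keap1 binding a fluorescein-labelled 9mer Nrf2 peptide; more negative means stronger inhibition of peptide binding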)). Conditions: plate reader; series mostly up to 26 µM; activity change, negative = inhibition: at the top concentration.
Sequence of Kelch-like ECH-associated protein 1 (Homo sapiens) + Nuclear factor erythroid 2-related factor 2 (Homo sapiens) (Q14145 whole entry, looked up, the tested form may be a part): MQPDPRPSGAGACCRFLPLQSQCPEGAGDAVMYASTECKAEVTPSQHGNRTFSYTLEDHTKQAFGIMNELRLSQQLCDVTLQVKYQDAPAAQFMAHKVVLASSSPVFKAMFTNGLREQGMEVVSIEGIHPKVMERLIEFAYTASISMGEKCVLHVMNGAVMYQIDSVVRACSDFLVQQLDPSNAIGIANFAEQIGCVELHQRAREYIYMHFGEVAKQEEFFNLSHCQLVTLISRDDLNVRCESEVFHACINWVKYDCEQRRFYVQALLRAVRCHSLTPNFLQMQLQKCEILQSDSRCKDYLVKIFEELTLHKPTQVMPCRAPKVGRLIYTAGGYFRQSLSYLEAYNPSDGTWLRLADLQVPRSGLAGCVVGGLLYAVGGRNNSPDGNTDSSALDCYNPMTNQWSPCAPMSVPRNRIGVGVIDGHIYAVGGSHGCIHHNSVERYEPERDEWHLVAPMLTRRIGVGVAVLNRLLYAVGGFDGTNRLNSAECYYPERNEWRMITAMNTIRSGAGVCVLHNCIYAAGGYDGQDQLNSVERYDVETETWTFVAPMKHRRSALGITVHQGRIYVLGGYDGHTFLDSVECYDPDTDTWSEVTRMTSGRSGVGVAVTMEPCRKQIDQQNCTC
Sequence of Kelch-like ECH-associated protein 1 (Homo sapiens) + Nuclear factor erythroid 2-related factor 2 (Homo sapiens) (Q16236 whole entry, looked up, the tested form may be a part): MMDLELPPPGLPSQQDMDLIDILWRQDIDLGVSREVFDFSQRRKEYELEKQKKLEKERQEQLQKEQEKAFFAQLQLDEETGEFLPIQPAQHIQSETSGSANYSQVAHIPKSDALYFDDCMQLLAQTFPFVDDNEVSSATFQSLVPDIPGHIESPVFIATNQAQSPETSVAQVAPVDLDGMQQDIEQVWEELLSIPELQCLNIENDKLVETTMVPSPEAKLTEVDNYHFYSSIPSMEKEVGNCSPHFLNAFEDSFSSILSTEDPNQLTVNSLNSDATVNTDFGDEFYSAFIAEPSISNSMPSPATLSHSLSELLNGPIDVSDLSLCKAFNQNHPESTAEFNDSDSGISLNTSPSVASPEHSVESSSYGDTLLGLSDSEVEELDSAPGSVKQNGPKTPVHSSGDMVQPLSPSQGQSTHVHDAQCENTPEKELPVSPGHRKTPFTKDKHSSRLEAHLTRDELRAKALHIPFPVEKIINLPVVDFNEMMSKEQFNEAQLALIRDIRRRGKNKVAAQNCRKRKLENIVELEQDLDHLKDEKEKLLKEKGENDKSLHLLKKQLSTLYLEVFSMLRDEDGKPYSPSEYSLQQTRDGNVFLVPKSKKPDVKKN

Activity change, negative = inhibition, inactive:
CN1C(=O)c2cccc3c(S(N)(=O)=O)ccc1c23 -6.58%, CCOC(=O)c1ccc2ncc(C(=O)OCC)c(NCCN(C)C)c2c1 -6.02%, Cc1ccc(C(=O)N/C(=C\c2ccc(-c3ccccc3[N+](=O)[O-])o2)C(=O)NCCCN(C)C)cc1 -4.73%, C=CCn1ccc(=NC=C(C#N)C#N)c2ccccc21 45.1%, C/C(=N/Nc1ccccc1C(=O)O)c1cccs1 -6.44%, Cc1ccc(C(=O)NNC(=O)c2n[nH]c(=O)c3ccccc23)cc1C -2.74%, CCOc1ccc(S(=O)(=O)Nc2cccc(C(=O)NCCCn3ccnc3)c2)cc1 15.2%, CC1OC2(C)OC(=N)C1(C#N)C(C#N)(C#N)C2c1ccccc1 (stereo not drawn) -11.3%, O=C(COC(=O)/C=C/c1cccc(Cl)c1)NC1CC1 10.7%, O=C(Cc1ccc(S(=O)(=O)N2CCCC2)s1)Nc1nc2c(s1)CCCC2 -0.217%, CCC(CNc1cc(OC)cc2cccnc12)NC1CCCCC1 (stereo not drawn) -15.9%, C=CCn1c(=O)/c(=C\c2ccsc2)s/c1=C(/C#N)C(=O)NCCN1CCOCC1 -4.59%, CN(C)c1ccc(/C=N/NC(=O)CCC(=O)NCc2ccccc2)cc1 -5.52%, Cc1snc(S(=O)(=O)/C(C#N)=N/Nc2cccc(C(F)(F)F)c2)c1C#N 0.963%, Oc1ccc2c(c1)OCC1(O)Cc3cc(O)c(O)cc3C21 (stereo not drawn) -8.58%, NC(=O)CC(NC(=O)Cc1cccc2ccccc12)c1ccc(NCc2ccccc2)c([N+](=O)[O-])c1 (stereo not drawn) -0.628%, CCC(=O)c1cn(CC(=O)Nc2ccc(OC)cc2)c2ccccc12 2.85%, COc1ccc2c(c1)c1nc3ccccc3nc1n2CC(=O)OC(C)C -4.13%, COC(=O)N/N=C/c1cn(Cc2ccccc2Cl)c2ccccc12 -4.96%, COc1ccc(C2N3CC4(C)CN2CC(C)(C3)C4O)cc1 (stereo not drawn) -6.86%, O=C(O)CC(Cn1cnnn1)c1ccccc1 (stereo not drawn) -3.47%, CCCc1cc(NC(=O)COC(=O)c2nccnc2N)n(-c2ccccc2)n1 0.425%, Cc1ccc(C2=CC(c3cccs3)n3nnnc3N2)cc1 (stereo not drawn) 2.17%, CCCCC(CC)C(=O)Oc1ccc(O)c(C(C)(C)C)c1 (stereo not drawn) -6.25%, CCOC(=O)N1CCN(Cc2ccccc2Cl)CC1 -11.2%, COc1ccc(NS(=O)(=O)c2ccc(F)c(Cl)c2)cn1 -13.4%, COc1ccc(/C=N/N=C2/CC(C)(C)Cc3n[nH]c(=O)cc32)cc1 -23.3%, C=CCn1c(O)c(CN2CCOCC2)c(C)c(C#N)c1=O -13.2%, Cc1ccc(Cn2c(=N)c(C(=O)NC3CCCC3)cc3c(=O)n4ccccc4nc32)cc1 -7.84%, Cc1cccc(NS(=O)(=O)c2ccc(C)c(C(=O)NCC(c3ccccc3)N(C)C)c2)c1 (stereo not drawn) 11%, CS(=O)(=O)N1CCCC(C(=O)Nc2ccc(F)c(F)c2)C1 (stereo not drawn) 2.9%, COc1ccccc1N(C)S(=O)(=O)c1ccc(C(=O)NCc2ccccc2CN2CCCC2)cc1 -4.38%, O=C(NC1(O)C(=O)c2ccccc2C1=O)c1c(Cl)cccc1Cl 11.9%, CC1(C)CC(=O)C(N=Nc2c(F)cccc2F)=C(O)C1 1.16%, Cc1cnc(NC(=O)Cc2ccc(S(=O)(=O)N3CCOCC3)s2)s1 12.2%, O=C(NNc1cc(Cl)ccc1Cl)c1cccs1 0.801%, NC(=O)COc1ccc(NC(=O)CC23CC4CC(CC(C4)C2)C3)cc1 7.9%, CCN1CC=C2C(C1)C(c1ccc(Cl)s1)C(C#N)=C(N)C2(C#N)C#N (stereo not drawn) -10%
